{"source": "PubChem BioAssay AID1347414", "about": "(National Center for Advancing Translational Sciences (NCATS), 2020)", "note": "Inconclusive results are not listed. The source made the active and inactive calls. The call rests on the fitted dose curve; in most records, active means well fitted inhibition curve with a large enough effect; inconclusive means small, poorly fitted or top-dose-only effect; inactive means no such curve, though single readings can be large or run the other way. On the % scale 0 is the no-effect control and ±100 the full control effect; potency means the concentration at half of the fitted maximal effect.", "data": [{"assay": "qHTS to identify inhibitors of the type 1 interferon - major histocompatibility complex class I in skeletal muscle: Secondary screen by immunofluorescence; further: nearly all actives have a fitted effect of over 70% in size;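 on activity change, negative = inhibition: digitonin at 100 µM served as the cytotoxic control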", "conditions": "C25cl48 myoblasts, IFN-b induced HLA-ABC immunofluorescence, 24 h, Viability; series mostly up to 49.8 µM; activity change, negative = inhibition: at the top concentration", "method_in_brief": "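HLA-ABC immunofluorescence, with nuclear and cell-body stains, was quantified by laser scanning cytometry. Read-out followed 24 h of IFN-beta (4.0 ng/ml) stimulation of C25cl48 human myoblasts with compounds titrated 1:3 over 11 points from 50 uM, with ruxolitinib as inhibitor control.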", "values": [{"smiles": "C1=C/COCc2cc(ccc2OCCN2CCCC2)Nc2nccc(n2)-c2cccc(c2)COC/1", "Potency": "11.5 µM (active)"}, {"smiles": "COC(=O)N[C@@H](C)CNc1nccc(-c2cn(C(C)C)nc2-c2cc(Cl)cc(NS(C)(=O)=O)c2F)n1", "activity change, negative = inhibition": "3.67% (inactive)"}, {"smiles": "CCOc1cc2ncc(C#N)c(Nc3ccc(F)c(Cl)c3)c2cc1NC(=O)/C=C/CN(C)C", "Potency": "16.2 µM (active)"}, {"smiles": "Nc1ccccc1NC(=O)c1ccc(CNc2nccc(-c3cccnc3)n2)cc1", "activity change, negative = inhibition": "-4.92% (inactive)"}, {"smiles": "CN(C)c1ccc(C(=O)NCCCCCCC(=O)NO)cc1", "activity change, negative = inhibition": "6.5% (inactive)"}, {"smiles": "COC(=O)C[C@](O)(CCCC(C)(C)O)C(=O)O[C@@H]1C(OC)=C[C@]23CCCN2CCc2cc4c(cc2[C@H]13)OCO4", "activity change, negative = inhibition": "25.5% (inactive)"}, {"smiles": "O=C1NCCc2[nH]c(-c3ccncc3)cc21", "activity change, negative = inhibition": "-11.3% (inactive)"}, {"smiles": "Cc1ccc2nc(NCCN)c3ncc(C)n3c2c1", "activity change, negative = inhibition": "9.24% (inactive)"}, {"smiles": "Cc1oncc1C(=O)Nc1ccc(C(F)(F)F)cc1", "activity change, negative = inhibition": "-2.37% (inactive)"}, {"smiles": "O=C(Nc1cn[nH]c1-c1nc2ccc(CN3CCOCC3)cc2[nH]1)NC1CC1", "activity change, negative = inhibition": "-21.8% (inactive)"}, {"smiles": "C[C@H](Nc1ncnc2nc[nH]c12)c1cc2cccc(Cl)c2c(=O)n1-c1ccccc1", "activity change, negative = inhibition": "-1.87% (inactive)"}, {"smiles": "Cc1ccc([N+](=O)[O-])cc1S(=O)(=O)N(C)/N=C/c1cnc2ccc(Br)cn12", "activity change, negative = inhibition": "0.361% (inactive)"}, {"smiles": "C[C@@]12O[C@@H](C[C@]1(O)CO)n1c3ccccc3c3c4c(c5c6ccccc6n2c5c31)CNC4=O", "activity change, negative = inhibition": "-15.3% (inactive)"}, {"smiles": "CC(C)c1cc(CNc2nc(Nc3cc(C4CC4)[nH]n3)cc(N3CCN(C)CC3)n2)on1", "activity change, negative = inhibition": "-19.3% (inactive)"}, {"smiles": "CCN(CC)CCOc1ccc(Nc2ncc3cc(-c4c(Cl)cccc4Cl)c(=O)n(C)c3n2)cc1", "Potency": "9.13 µM (active)"}]}]}
